96 compounds from PubChem BioAssay AID1347071 (National Center for Advancing Translational Sciences (NCATS), 2019) can be followed below.

The whole screen tested about 410,000 compounds, of which about 260 (0.063%) were called active. Where a call stands in place of a potency, no number is given. Not shown: some 2% with an inconclusive outcome. Calls come from the whole dose curve; as a rule, active = well fitted activation curve with a large enough effect; inconclusive = small, poorly fitted or top-dose-only effect; inactive = no such curve, though single readings can be large or run the other way. The full list was thinned out, with actives kept by preference.

The test is described as follows: qHTS for compounds that reverse cellular toxicity of Amyloid beta (A-beta) peptide in yeast: Primary Screen. Note: nearly all actives have a fitted effect of over 55% in size. Conditions: yeast expressing A-beta42, growth rescue, OD600, 48 h; series mostly up to 46.1 µM. An excerpt: The A-beta peptide is produced by the processing of the amyloid precursor protein (APP) by two proteases, beta and gamma secretases. […] A-beta42 is regarded as the most amyloidogenic form due to its hydrophobicity; however, precisely how A-beta42 induces neurotoxicity is unclear. To understand further this biology and its potential therapeutic implications for human neurodegenerative disease, a quantitative high-throughput screen for compounds that reverse the cellular toxicity of the A-beta peptide was developed. A yeast based screen was used because it recapitulates the salient feature of protein mis-folding disorder accurately. This cell-based phenotypic screen provides a significant, unbiased advantage by letting the compounds and models inform us which proteins or pathways are most relevant. The ideal chemical candidates would therefore have activity in both our primary yeast and secondary neuronal toxicity assays, as well as in mouse models. They will be valuable tools for dissecting diverse protein homeostasis pathologies and could potentially become the focus for future pre-clinical development. For this luminescence assay, inhibition of A-beta rescues the toxic effect in the yeast cell, resulting in increase of signals and the desired phenotype of "Activator". This screen is run against the Molecular Libraries Small Molecule Repository (MLSMR) and the NCGC Sytravon Library Collection.
NIH Chemical Genomics Center [NCGC]
NIH Molecular Libraries Probe Centers Network [MLPCN]
Assay Submitter (PI): Susan Lindquist, Whitehead Institute, Massachusetts Institute of Technology
[1] Vassar R,et al (1999). Beta-secretase cleavage of Alzheimer's amyloid precursor protein by the transmembrane aspartic protease BACE. Science. 286: 735-741.
[2] Yan R, et al (1999). Membrane-anchored aspartyl protease with Alzheimer's disease beta-secretase activity. Nature. 402: 533-536.
Two and a half microliter / well of yeast growth medium were dispensed in a 1536 assay plate. Compounds were pinned using the Kalypsys robotic system followed by addition of 2.5 uL / well yeast solution. The assay plates were incubated at 30 C. After 48 hr, the absorbance signal at 600 nm was obtained using the PerkinElmer ViewLux plate reader to assess yeast growth. The data was normalized to the positive control of an equimolar mixture of ferric chloride (FeCl3) and clioquinol and to the negative control DMSO.
For orientation: In qHTS, concentration-response curves come from the screen itself.
Take `COc1ccc(C2=NC(c3ccncc3)=Nc3ccc(Br)cc3N2)cc1`: the Potency result was “inactive”.
Turning to `COc1ccc(NS(=O)(=O)c2cc3c4c(c2)CC(=O)N4CCC3)cc1Cl`, the Potency result is “inactive”.
Regarding `CCc1cccc(C)c1Nc1c(-c2ccc(N(C)C)cc2)nc2ncccn12`, the Potency result was “inactive”.
As to `O=C1[C@H]2[C@@H](c3ccc(C(F)(F)F)cc3)N[C@]3(CCCN(Cc4ccc(Cl)cc4)C3=O)[C@H]2C(=O)N1Cc1ccccc1`, the Potency is 8.91 µM (active).
As for `COc1cccc(C(=O)NC2(C(F)(F)F)C(=O)Nc3c2c(=O)[nH]c(=O)n3-c2ccc(C)cc2)c1` (stereo unspecified), the entry is “inactive”; as for `O=C(CSc1nnc(-c2ccccc2F)o1)Nc1cccc(C(F)(F)F)c1`, “inactive”; as for `CCC(=O)N1c2ccccc2CC1C(=O)N1CCN(c2ccccc2)CC1` (stereo unspecified), “inactive”.
Turning to `COc1ccc(-c2cn3nc(N4CCCC(C(=O)NCCCOC(C)C)C4)sc3n2)cc1` (stereo unspecified), the Potency entry is “inactive”.
Take `CC1=C(C(=O)Nc2ccccc2Cl)C(c2cccs2)n2ncnc2N1` (stereo unspecified): the Potency entry is “inactive”.
In the case of `Cc1cc(=O)c2cc(C(=O)Nc3cccc(C)c3C)ccc2[nH]1`, the Potency entry was “inactive”.
The entry for `CCCCOC(=O)CSc1ncnc2sc3c(c12)CCC(C)C3` (stereo unspecified) is “inactive”.
On to `CCOc1ccc(CNCCSc2nnnn2C)cc1`, for which the Potency result is “inactive”.
The entry for `Fc1ccc(Nc2nc(SCc3ccccc3Cl)nc3ccccc23)cc1` is “inactive”.
As for `COc1ccc(CNC(=O)Cn2nnc(-c3ccccc3F)n2)cc1`, the entry is “inactive”.
The entry for `Cn1c(=O)c2c(-c3ccccc3Br)n(Cc3ccccc3)cc2n(C)c1=O` is “inactive”; for `CCCN(CCC)C(=O)C1CCCN(c2ncnc3c2nc2n3CCCCC2)C1` (stereo unspecified) it is “inactive”.
As for `COc1ccc(-c2cc(NCc3ccc(F)cc3)n3cnnc3n2)cc1`, the Potency result is “inactive”.
Regarding `COc1cccc(CNC(=O)CN2C(=O)CCc3cc(S(=O)(=O)N4CCOCC4)ccc32)c1`, the Potency result was “inactive”.
Regarding `Cc1ccc(C(=O)Nc2ccc3[nH]c(=O)c(=O)[nH]c3c2)cc1`, the Potency entry was “inactive”.
Take `CCOc1ccccc1NC(=O)CSc1ncc(S(=O)(=O)c2ccc(C(C)(C)C)cc2)c(=O)[nH]1`: the Potency entry was “inactive”.
As to `CC1CCCN(S(=O)(=O)c2ccc3[nH]c(=O)cc(C(=O)NCCc4ccc(Cl)cc4)c3c2)C1` (stereo unspecified), the Potency entry was “inactive”.
With `COc1ccc(C(=O)NC(=S)NC2CCCCC2)cc1`, the Potency was 12.6 µM (active).
On to `O=C(CSc1ccc([N+](=O)[O-])cn1)Nc1ccc(N2CCOCC2)c(Cl)c1`, for which the Potency is 22.4 µM (active).
As to `COc1ccc(NC(=O)NC(C)c2c(-n3cccc3)sc(C)c2C)cc1OC` (stereo unspecified), the Potency result was “inactive”.
Consider `COc1ccc(N2CCN(C(=O)CSCc3nc(-c4ccccc4Cl)oc3C)CC2)cc1`, for which the Potency result was “inactive”.
The entry for `Cc1ccc(OCCn2c(CNc3ccccc3C)nc3ccccc32)cc1` is “inactive”.
The entry for `CCOc1ccccc1C(=O)Nc1ccc(S(=O)(=O)N2CCCCC2c2cccnc2)cc1` (stereo unspecified) is “inactive”.
On to `CC(=O)N1CCCc2ccc(NS(=O)(=O)c3ccc(F)cc3F)cc21`, for which the Potency result was “inactive”.
As for `O=C(CCn1ccc2cc(S(=O)(=O)N3CCCC3)ccc21)NCc1cccc(Cl)c1`, the Potency result is “inactive”.
On to `C=Cc1ccc(Cn2c(C(=O)OC)cc3sc(C)cc32)cc1`, for which the Potency result was “inactive”.
For the compound `COc1ccc(OC)c(CCNC(=O)CCCn2c(=O)c3cccn3c3cccnc32)c1`, the Potency entry was “inactive”.
In the case of `O=C(NC1CC(=O)N(c2ccccc2)C1)c1ccco1` (stereo unspecified), the Potency result was “inactive”.
As to `COc1cc(C(=O)Nc2ccc(-n3c(C)nc4ccccc4c3=O)cc2)cc(OC)c1OC`, the Potency result was “inactive”.
Consider `CCOC(=O)c1cnc2c(C)cc(C)cc2c1Nc1ccc(N2CCOCC2)cc1`, for which the Potency result was “inactive”.
With `CNS(=O)(=O)c1ccc2c(c1)[nH]c(=S)n2C`, the Potency result was “inactive”.
For the compound `O=C(CSc1oc(-c2ccccc2)nc1S(=O)(=O)c1ccc(Br)cc1)NC1CCCCC1`, the Potency result is “inactive”.
`Cc1ccc(-c2cc(C(=O)Oc3ccccc3Cl)no2)cc1C`: the Potency result was “inactive”.
As for `CCOC(=O)c1ccc(N2C(=O)c3n[nH]c(-c4ccco4)c3C2c2ccc(O)cc2)cc1` (stereo unspecified), the Potency entry was “inactive”.
The figure for `CC(C)n1c(=S)[nH]c2cc(C(F)(F)F)ccc21` is 12.6 µM (active); for `O=C(/C=C/c1ccccc1)N1CCN(Cc2cc(=O)n3nc(-c4ccccc4F)sc3n2)CC1` it is “inactive”.
Turning to `CCN1C(=O)c2ccccc2S(=O)c2ccc(C(=O)NCc3ccc(F)cc3)cc21` (stereo unspecified), the Potency entry was “inactive”.
As for `COc1ccccc1NC(=O)c1sc2nc(C)c(C(=O)Nc3ccc(Cl)cc3)c(-c3ccc(Br)cc3)c2c1N`, the entry is “inactive”; as for `Cc1ccc2sc(N(Cc3cccnc3)C(=O)C3COc4ccccc4O3)nc2c1C` (stereo unspecified), “inactive”; as for `CCOCCCn1c(SCC(=O)Nc2ccc(CC)cc2)nc2ccccc2c1=O`, “inactive”.
For the compound `COc1ccc(S(=O)(=O)c2cn(C)c3cc(N4CCCCC4)c(F)cc3c2=O)cc1`, the Potency entry is “inactive”.
Consider `COc1ccc(-c2cccc(NS(=O)(=O)c3cc(C)c(OC)c(C)c3C)c2)nn1`, for which the Potency result was “inactive”.
Regarding `COc1cccc(-n2cc(C(=O)NCc3cccc(Cl)c3)c3ccccc3c2=O)c1`, the Potency result was “inactive”.
Take `O=C(CSc1nccc(=O)[nH]1)Nc1ccc(N2CCOCC2)c(Cl)c1`: the Potency entry was “inactive”.
Take `Cc1nnc(N2CCCC(C(=O)NCCN(C)C)C2)c2nn(-c3ccccc3)c(C)c12` (stereo unspecified): the Potency entry is “inactive”.
`CCCCCn1c(=O)[nH]c2cc(C(=O)NCCN(C)CCCC)ccc2c1=O`: the Potency result is “inactive”.
On to `COCCn1c(SCC(=O)c2cc(C)ccc2C)nc2cc(C(=O)NC3CCCC3)ccc2c1=O`, for which the Potency result is “inactive”.
On to `COc1ccc2cc(CNc3ccc(OC)c(OC)c3)c(=O)n(CC(=O)Nc3ccccc3F)c2c1`, for which the Potency result was “inactive”.
Take `CCOc1ccc(-n2c(C)nc3c(cnn3-c3ccc(C)cc3)c2=O)cc1`: the Potency result was “inactive”.
With `Cc1c(-c2nc(-c3ccc4c(c3)OCO4)no2)nnn1-c1ccc(Br)cc1F`, the Potency result was “inactive”.
As for `Cc1ccc(Oc2c(C(F)(F)F)oc3c(CN4CCCCC4)c(O)ccc3c2=O)cc1`, the entry is “inactive”; as for `N#Cc1ccc(-c2nc3c(Cl)cc(C(F)(F)F)cn3c2Cc2ccccc2C(F)(F)F)cc1`, “inactive”; as for `COc1cc2c(cc1OC)C(COc1ccc(F)cc1)N(C(=O)c1ccccc1F)CC2` (stereo unspecified), “inactive”.
As for `COc1ccc(CCNC(=O)c2cc3cccc4c3n2CC(C)S4)c(OC)c1OC` (stereo unspecified), the Potency result is “inactive”.
For `COCCN(Cc1ccco1)C(=O)Cn1ncc2c([nH]c3ccccc32)c1=O`, the Potency entry is “inactive”.
The entry for `COc1ccc(-c2nc3ccccc3o2)cc1NC(=O)c1cc([N+](=O)[O-])ccc1N1CCOCC1` is “inactive”; for `CCS(=O)(=O)N1CCc2cc(C(=O)NCc3ccc(OC)cc3)ccc21` it is “inactive”; for `Cn1c(=O)c2c(nc(Oc3ccc(C#N)cc3)n2Cc2ccc(Cl)cc2Cl)n(C)c1=O` it is “inactive”.
Consider `CCOC(=O)C1CCN(C(=O)CSc2c3c(nc4ccc(Cl)cc24)CCCC3)CC1`, for which the Potency result was “inactive”.
The entry for `COc1cc(OC)c(OC)cc1/C=C/c1nc2cc3ccccc3cc2c(=O)n1-c1ccc(F)c(Cl)c1` is “inactive”; for `CCOc1ccc(CNC(=O)c2ccc(CS(=O)c3ccccc3)o2)cc1` (stereo unspecified) it is “inactive”.
Consider `COC(=O)c1ccc(C2C(C(=O)Nc3ccccc3)=C(C)Nc3nc4ccccc4n32)cc1` (stereo unspecified), for which the Potency result is “inactive”.
Take `Cn1c(=O)n(Cc2c(F)cccc2Cl)c(=O)c2c1nc1n2CCN1c1ccc(F)cc1`: the Potency entry is “inactive”.
As for `CC(C)S(=O)(=O)c1oc(-c2ccc(F)cc2)nc1S(=O)(=O)c1ccc(F)cc1`, the Potency result is “inactive”.
For `CCCCN(C)S(=O)(=O)c1ccc(C(=O)Nc2sc3c(c2C(N)=O)CC(C)(C)NC3(C)C)cc1`, the Potency result is “inactive”.
For the compound `COc1cc2nc(SCc3ccc(F)cc3)n3nc(CCn4c(C)nc5ccccc54)nc3c2cc1OC`, the Potency entry was “inactive”.
Take `O=C(Nc1c(C(=O)N2CCN(c3ccc(F)cc3)CC2)oc2ccccc12)c1ccco1`: the Potency result is “inactive”.
`Cc1cc2nn(-c3ccc(Cl)cc3)nc2cc1NC(=O)C(C)C`: the Potency result was “inactive”.
For `O=C(CSc1nccn1-c1ccc(F)cc1)Nc1cccc2ccccc12`, the Potency result was “inactive”.
With `CCOC(=O)c1cc(NC(=O)c2ccc(F)cc2)c(=O)n2c1oc1ccccc12`, the Potency result is “inactive”.
The entry for `CCCC12CN3CC(C)(CN(C1)C3c1ccccc1Cl)C2=O` (stereo unspecified) is “inactive”; for `O=C(CCC1N=C2c3ccccc3N=C(SCc3ccccc3F)N2C1=O)NCCc1ccccc1` (stereo unspecified) it is “inactive”.
Turning to `COc1ccc(OC)c(CNC(=O)Cn2nc(C)c3c(C)n(-c4ccccc4)nc3c2=O)c1`, the Potency entry was “inactive”.
With `CC(Sc1oc(-c2ccco2)nc1S(=O)(=O)c1ccc(Br)cc1)c1ccccc1` (stereo unspecified), the Potency entry is “inactive”.
As for `Cc1ccc(N(CC(=O)NCc2ccc(Cl)cc2)S(=O)(=O)N(C)C)cc1`, the Potency entry is “inactive”.
For the compound `Cn1c(=O)cc(OCC(=O)N2CCN(c3ccccc3)CC2)c2ccccc21`, the Potency result is “inactive”.
For `COc1cccc(CNCc2c(C(=O)O)n(Cc3ccc(C)cc3)c3cc(C)ccc23)c1OC`, the Potency entry is “inactive”.
The entry for `CCCNc1ncnc2c1c(-c1ccccc1)cn2-c1ccc(OCC)cc1` is “inactive”; for `Cc1nn(CC(=O)NCCc2ccccc2)c(=O)c2c1sc1ccccc12` it is “inactive”; for `CCc1cc2c(cc3c(=O)n(CC(=O)NCc4cccc(Cl)c4)nc(CC)n32)s1` it is “inactive”.
As for `Cc1ccc(Cl)cc1N1CCN(C(=O)c2cccn3c(=O)c4cc(Cl)ccc4nc23)CC1`, the entry is “inactive”.
On to `CCC(=O)Nc1ccccc1-c1nc2ccccc2n(CC(=O)Nc2ccc(C)c(C)c2)c1=O`, for which the Potency entry was “inactive”.
As for `CCCc1nc2c3ccccc3ccn2c1Cc1ccccc1C(F)(F)F`, the entry is “inactive”; as for `O=C(NC1CCCCC1)c1ccc2c(c1)N(Cc1ccc(Cl)cc1)C(=O)c1ccccc1S2=O` (stereo unspecified), “inactive”; as for `CCOc1ccc(C(=O)NC(=S)Nc2ccc(N3CCOCC3)c(Cl)c2)cc1[N+](=O)[O-]`, “inactive”.
On to `COc1ccc(-n2ccn(CC(=O)Nc3ccc(C)c(C)c3)c(=O)c2=O)cc1OC`, for which the Potency entry was “inactive”.
Regarding `Cc1ccc(S(=O)(=O)c2nc(-c3cccs3)oc2N2CCCCC2)cc1`, the Potency entry is “inactive”.
As for `Cc1c(Cl)cccc1NC(=S)N(Cc1ccccc1)Cc1cccnc1`, the entry is “inactive”.
The entry for `CCOC(=O)c1cccc(NC(=O)C(Cc2ccccc2)NS(=O)(=O)c2cccc3nsnc23)c1` (stereo unspecified) is “inactive”.
Turning to `COc1ccc(Cn2c(C(=O)O)c(CNCc3cccc(OC)c3)c3ccc(C)cc32)cc1`, the Potency entry was “inactive”.
The entry for `COc1ccc(CNC(=O)Cc2coc3ccc(C(C)C)cc23)cc1` is “inactive”; for `CCn1c2c(c(=O)n3ncc(C(=O)N4CCN(c5ccccc5)CC4)c13)CN(Cc1ccc(OC)cc1)CC2` it is “inactive”.
